Measurements published in PubChem BioAssay.
The source made the active and inactive calls.

How the values were obtained:
[1] = test system: Plasmodium falciparum Sir2 (PF13_0152, Sir2A); test: pfSir2 binders on small-molecule microarrays, primary screen, biochemical, small-molecule microarray, 635 nm fluorescence (AID 1098); conditions: small-molecule microarray binding, fluorescence 635 nm; higher = more signal;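 further: score merges spot fluorescence intensity with its signal-to-noise ratio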
[2] = small-molecule microarray binders of probe aDKK1, primary screen, biochemical, biotinylated probe, 635/667 nm fluorescence (AID 1099); conditions: higher = more signal;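 further: score merges 667nm spot fluorescence with signal to noise across triplicate slides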
[3] = small-molecule microarray binders of probe aCHRDL2, primary screen, biochemical, biotinylated probe, 635/667 nm fluorescence (AID 1100); conditions: higher = more signal
[4] = splicing luciferase reporter signal modulators, primary screen, spliceosome inhibition project, cell-based, HEK293, splice +/- reporter (AID 1101); conditions: luminescence, 24 h, higher = more signal, called active from +8 up or from −8 down;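 further: HEK293 cells carrying a splicing-competent luciferase reporter gene; test concentration not given here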
[5] = target: Fibroblast growth factor 10 (Homo sapiens) (UniProt O15520); test: FGF10 binders on small-molecule microarrays, primary screen, biochemical, small-molecule microarray, 635 nm fluorescence (AID 1102); conditions: FGF10 binding, fluorescence 635 nm, higher = more signal
[6] = test system: glycogen synthase kinase-3 (GSK3A per assay name; protocol says GSK3B); test: GSK3 binders on small-molecule microarrays, primary screen, biochemical, small-molecule microarray, 635 nm fluorescence, GSK3A (AID 1103); conditions: small-molecule microarray binding, fluorescence 635 nm; higher = more signal; further: the record names both GSK3A and GSK3B
[7] = target: Epidermal growth factor receptor (Homo sapiens) (UniProt P00533); test: EGFR binders on small-molecule microarrays, primary screen, biochemical, small-molecule microarray, 635 nm fluorescence (AID 1104); conditions: EGFR binding, higher = more signal;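 further: score merges 667 nm emission intensity with spot signal to noise over triplicate slides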
[8] = target: Follistatin-related protein 3 (Homo sapiens) (UniProt O95633); test: FSTL3 binders on small-molecule microarrays, primary screen, biochemical, small-molecule microarray, 635 nm fluorescence (AID 1105); conditions: FSTL3 binding, higher = more signal;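 further: score merges emission near 667 nm and signal to noise per printed spot across three slides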
[9] = target: Dickkopf-related protein 1 (Homo sapiens) (UniProt O94907); test: DKK1 binders on small-molecule microarrays, primary screen, biochemical, small-molecule microarray, 635 nm fluorescence scan (AID 1106); conditions: DKK1 binding, higher = more signal;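 further: score merges emission near 667 nm with signal to noise over three replicate slides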
[10] = test system: Inhibin beta A chain (activin A); test: INHBA (activin A) binders on microarrays, primary screen, biochemical, small-molecule microarray, 635 nm fluorescence scan (AID 1107); conditions: small-molecule microarray binding, higher = more signal;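 further: mouse activin A protein probed at 4.33 µg/mL on printed slides; score merges bound-protein fluorescence near 667 nm with spot signal-to-noise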
[11] = test system: Human papillomavirus type 1a protein E7 (residues 44-93); test: HPV1a E7 fragment binders on microarrays, primary screen, biochemical, small-molecule microarray, residues 44-93, 635 nm fluorescence (AID 1108); conditions: small-molecule microarray binding, fluorescence 635 nm; higher = more signal;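 further: E7 fragment applied at 1 µg/mL in TBST for 1 h at 4 C; score combines spot fluorescence with its signal to noise ratio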
[12] = modulators of HCV replicon luciferase signal, primary screen, HCV replication inhibitor project, Huh7 cells, luciferase reporter (AID 1109); conditions: 48 h, higher = more signal;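 further: huh7 hepatoma cells harbouring a luciferase neomycin HCV replicon reporter; luciferase luminescence as measure of HCV replicon replication; test concentration not given here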
[13] = target: Left-right determination factor 2 (Homo sapiens) (UniProt O00292); test: LEFTY2 binders on small-molecule microarrays, primary screen, biochemical, small-molecule microarray, 635 nm fluorescence scan (AID 1110); conditions: LEFTY2 binding, higher = more signal
[14] = target: Calmodulin-1 (Homo sapiens) (UniProt P0DP23); test: CALM1 binders on microarrays, EGTA buffer, profiling panel, biochemical, small-molecule microarray, Cy5-labelled CALM1 (AID 1111); conditions: Cy5-CALM1 binding fluorescence, higher = more signal;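 further: labelled calmodulin applied in Tris saline Tween buffer holding calcium plus EGTA and DTT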
[15] = target: Calmodulin-1 (Homo sapiens) (UniProt P0DP23); test: calcium-bound CALM1 binders on microarrays, profiling panel, artefact control for SMM control-protein annotation, biochemical, small-molecule microarray, Cy5-labelled CALM1, plus calcium (AID 1112); conditions: Cy5-CALM1 binding fluorescence, higher = more signal;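 further: score merges spot fluorescence with signal to noise from triplicate slides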
[16] = small-molecule microarray binders of probe aWnt5a, primary screen, biochemical, biotinylated probe, 635/667 nm fluorescence (AID 1113); conditions: higher = more signal;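 further: score merges 667 nm fluorescence intensity with signal-to-noise per printed feature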
[17] = small-molecule microarray binders of probe aShh, primary screen, biochemical, biotinylated probe, 635/667 nm fluorescence (AID 1114); conditions: higher = more signal;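 further: probe is biotin-labelled aShh protein from a stem cell growth factor screen; measures binding of labelled protein to compounds printed on the slide; score merges feature fluorescence at 667 nm with signal-to-noise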
[18] = small-molecule microarray binders of probe aNog, primary screen, biochemical, biotinylated probe, 635/667 nm fluorescence (AID 1115); conditions: higher = more signal;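 further: probe is biotinylated aNog protein used at 0.15 µg/mL for 1 h at 4 C; z-score combines 667 nm fluorescence of each spot with its signal to noise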
[19] = target: Torsin-1A-interacting protein 1 (Homo sapiens) (UniProt Q5JTV8); test: LAP1 binders from COS7 cell lysate, primary screen, small-molecule microarray, 635/667 nm fluorescence (AID 1116); conditions: COS7-hLAP1 lysate binding, 635 nm fluorescence, higher = more signal
[20] = target: Alpha-bungarotoxin (Bungarus multicinctus) (UniProt P60615); test: alpha-bungarotoxin binders on microarray, profiling panel, artefact control for SMM control protein annotation, biochemical, small-molecule microarray, Alexa647 label, 635/667 nm fluorescence (AID 1117); conditions: alpha-BTX-A647 binding fluorescence, higher = more signal
Chain of Alpha-bungarotoxin (Bungarus multicinctus) (P60615 whole entry, looked up): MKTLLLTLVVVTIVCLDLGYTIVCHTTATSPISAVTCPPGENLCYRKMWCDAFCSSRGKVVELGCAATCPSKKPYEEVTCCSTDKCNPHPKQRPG

Chain of Fibroblast growth factor 10 (Homo sapiens) (O15520 whole entry, looked up): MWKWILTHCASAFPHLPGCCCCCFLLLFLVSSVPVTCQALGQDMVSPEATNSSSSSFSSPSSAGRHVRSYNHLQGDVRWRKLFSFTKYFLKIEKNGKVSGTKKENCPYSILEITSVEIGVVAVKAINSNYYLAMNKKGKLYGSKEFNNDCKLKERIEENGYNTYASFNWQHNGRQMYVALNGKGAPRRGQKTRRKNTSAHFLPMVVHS
Chain of Left-right determination factor 2 (Homo sapiens) (O00292 whole entry, looked up): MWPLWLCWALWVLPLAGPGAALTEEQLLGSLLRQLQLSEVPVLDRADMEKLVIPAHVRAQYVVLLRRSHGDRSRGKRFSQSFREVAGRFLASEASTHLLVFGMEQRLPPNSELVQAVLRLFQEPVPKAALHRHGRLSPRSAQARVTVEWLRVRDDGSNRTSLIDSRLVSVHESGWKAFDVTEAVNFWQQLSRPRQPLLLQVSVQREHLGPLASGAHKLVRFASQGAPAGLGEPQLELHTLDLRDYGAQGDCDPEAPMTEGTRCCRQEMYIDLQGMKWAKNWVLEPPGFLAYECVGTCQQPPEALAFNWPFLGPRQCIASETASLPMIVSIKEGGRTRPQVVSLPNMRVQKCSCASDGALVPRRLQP
Chain of Dickkopf-related protein 1 (Homo sapiens) (O94907 whole entry, looked up): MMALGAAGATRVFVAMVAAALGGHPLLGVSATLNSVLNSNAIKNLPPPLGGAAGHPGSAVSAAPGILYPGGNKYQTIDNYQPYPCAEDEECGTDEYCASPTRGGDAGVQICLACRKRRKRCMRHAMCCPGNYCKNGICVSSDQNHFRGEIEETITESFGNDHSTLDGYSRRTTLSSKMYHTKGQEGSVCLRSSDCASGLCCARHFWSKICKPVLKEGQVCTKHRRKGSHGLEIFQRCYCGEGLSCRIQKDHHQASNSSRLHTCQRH
Chain of Epidermal growth factor receptor (Homo sapiens) (P00533 whole entry, looked up): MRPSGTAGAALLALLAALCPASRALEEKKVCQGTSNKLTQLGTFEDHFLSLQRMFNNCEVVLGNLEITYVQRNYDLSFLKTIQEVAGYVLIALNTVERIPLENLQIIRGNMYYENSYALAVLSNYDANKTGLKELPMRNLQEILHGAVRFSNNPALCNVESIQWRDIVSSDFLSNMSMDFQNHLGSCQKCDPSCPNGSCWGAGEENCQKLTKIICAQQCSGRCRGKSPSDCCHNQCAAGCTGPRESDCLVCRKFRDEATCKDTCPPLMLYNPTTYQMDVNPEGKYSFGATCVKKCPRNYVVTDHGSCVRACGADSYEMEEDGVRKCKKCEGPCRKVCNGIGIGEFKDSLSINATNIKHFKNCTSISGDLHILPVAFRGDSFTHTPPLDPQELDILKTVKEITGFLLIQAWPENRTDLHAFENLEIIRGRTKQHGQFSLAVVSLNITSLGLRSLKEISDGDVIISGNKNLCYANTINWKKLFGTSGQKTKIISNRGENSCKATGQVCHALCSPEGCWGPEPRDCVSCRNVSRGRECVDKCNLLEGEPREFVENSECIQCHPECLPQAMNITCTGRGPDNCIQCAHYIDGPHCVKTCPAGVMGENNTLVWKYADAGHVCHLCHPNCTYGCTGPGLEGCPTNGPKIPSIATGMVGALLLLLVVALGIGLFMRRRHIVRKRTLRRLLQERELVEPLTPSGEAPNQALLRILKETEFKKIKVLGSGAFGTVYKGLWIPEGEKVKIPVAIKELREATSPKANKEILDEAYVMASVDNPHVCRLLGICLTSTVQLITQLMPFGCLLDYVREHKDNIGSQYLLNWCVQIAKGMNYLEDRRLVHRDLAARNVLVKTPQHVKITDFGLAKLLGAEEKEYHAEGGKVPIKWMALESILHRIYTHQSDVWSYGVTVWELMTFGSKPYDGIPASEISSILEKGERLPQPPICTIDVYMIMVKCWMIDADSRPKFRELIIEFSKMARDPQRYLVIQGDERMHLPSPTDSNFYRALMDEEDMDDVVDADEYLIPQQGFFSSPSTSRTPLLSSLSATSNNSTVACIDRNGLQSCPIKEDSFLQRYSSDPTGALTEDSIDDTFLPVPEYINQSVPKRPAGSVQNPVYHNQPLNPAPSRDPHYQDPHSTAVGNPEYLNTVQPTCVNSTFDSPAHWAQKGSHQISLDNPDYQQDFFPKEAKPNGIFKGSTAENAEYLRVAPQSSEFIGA
Chain of Torsin-1A-interacting protein 1 (Homo sapiens) (Q5JTV8 whole entry, looked up): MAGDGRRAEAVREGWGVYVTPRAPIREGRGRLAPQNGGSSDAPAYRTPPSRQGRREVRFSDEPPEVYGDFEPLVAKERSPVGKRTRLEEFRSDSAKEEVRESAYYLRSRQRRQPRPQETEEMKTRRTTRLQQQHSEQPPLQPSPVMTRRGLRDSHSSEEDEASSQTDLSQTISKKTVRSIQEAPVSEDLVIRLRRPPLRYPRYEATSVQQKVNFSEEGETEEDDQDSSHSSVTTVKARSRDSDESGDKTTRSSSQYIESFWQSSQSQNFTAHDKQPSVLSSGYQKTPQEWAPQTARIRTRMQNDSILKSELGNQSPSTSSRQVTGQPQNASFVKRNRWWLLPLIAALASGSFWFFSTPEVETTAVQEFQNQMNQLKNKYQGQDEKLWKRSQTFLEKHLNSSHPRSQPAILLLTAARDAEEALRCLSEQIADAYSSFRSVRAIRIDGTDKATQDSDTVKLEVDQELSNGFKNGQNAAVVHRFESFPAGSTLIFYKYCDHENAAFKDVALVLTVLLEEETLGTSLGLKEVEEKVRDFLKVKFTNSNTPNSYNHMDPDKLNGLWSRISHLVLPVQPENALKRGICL
Chain of Follistatin-related protein 3 (Homo sapiens) (O95633 whole entry, looked up): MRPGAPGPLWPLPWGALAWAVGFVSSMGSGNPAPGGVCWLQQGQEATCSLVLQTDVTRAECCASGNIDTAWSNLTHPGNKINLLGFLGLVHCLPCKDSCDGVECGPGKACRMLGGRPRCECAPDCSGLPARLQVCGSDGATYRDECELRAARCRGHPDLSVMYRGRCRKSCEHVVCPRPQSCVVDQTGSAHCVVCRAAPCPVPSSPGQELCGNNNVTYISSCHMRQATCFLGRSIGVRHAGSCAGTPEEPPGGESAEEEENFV

Structure (SMILES) | composite z-score [1] | composite z-score [2] | composite z-score [3] | z-score [4] | composite z-score [5] | composite z-score [6] | composite z-score [7] | composite z-score [8] | composite z-score [9] | composite z-score [10] | composite z-score [11] | z-score [12] | composite z-score [13] | composite z-score [14] | composite z-score [15] | composite z-score [16] | composite z-score [17] | composite z-score [18] | composite z-score [19] | composite z-score [20]
COc1ccc(CC[C@H](O)c2cccc(OCC(=O)OC(C)(C)C)c2)cc1 | 1.16 | 0.15 | -0.0667 | 1.3 (inactive) | 0.883 | 1.06 | 0.344 | 1.09 | 0.688 | -0.0035 | 1.38 | -1.12 | 0.461 | 0.829 | -0.271 | 0.0181 | 0.167 | -0.216 | 1.27 | 0.737
CN(C)CCCC[C@@H]1NC(=O)[C@@H]2C[C@H](C(=O)NCc3ccc(F)cc3)[C@H](c3ccc(O)cc3)N2C1=O | 1.56 | -0.126 | -0.0292 | 0.104 (inactive) | 1.47 | 0.941 | 0.176 | 0.0719 | 0.2 | -1.43 | 0.16 | -0.0619 | -0.275 | -0.638 | 0.235 | -0.204 | -0.138 | -0.0503 | 0.385 | -0.407
CCCC[C@H]1OB(O)C[C@H]2C1=C(C)C[C@H]1C(=O)C=CC(=O)[C@H]12 | 0.559 | -0.257 | -0.722 | 1.04 (inactive) | 0.845 | 0.827 | 0.475 | 0.799 | 0.664 | 0.852 | 1.04 | -2.52 | 0.686 | -0.321 | -0.741 | -0.132 | 0.0278 | -0.109 | 0.0514 | 0.178
C=C(COC)C(=O)CC[C@@H](OC(C)=O)c1ccc(OCCO)cc1 | 1.09 | 0.237 | 0.523 | 2 (inactive) | 0.977 | 0.186 | -0.484 | 0.278 | -0.0393 | 1.42 | -0.133 | -1.23 | -0.374 | -0.473 | -0.621 | -0.154 | 0.0373 | 0.197 | 0.119 | 1.39
CCCCN1CC=CC23O[C@@H]4/C=C\CCC(C)OC(=O)C4[C@H]2C(=O)N(C(C)CO)[C@@H]3C1=O (stereo not given in full) | 0.356 | -0.463 | -0.471 | 1.07 (inactive) | -0.816 | -0.937 | -0.659 | -0.719 | -0.127 | 1.19 | -1.13 | 0.263 | -0.0716 | -0.325 | -1.04 | -0.178 | -0.2 | -0.188 | 0.201 | -0.606
CCCC[C@@H]1C[C@H]1[C@@H](NC(=O)Cc1ccccc1)c1ccc(Cl)cc1 | 0.906 | 1.22 | 1.45 | -0.0981 (inactive) | 0.592 | 0.937 | 0.0572 | 0.868 | -0.946 | 0.674 | 1.37 | -1.79 | -0.496 | 2.44 | 1.53 | 0.225 | 1.47 | 0.905 | 1.12 | 2.14
CC1(C)OC[C@@]23C=C(Br)[C@@H](C[C@H]12)[C@@]1(CO1)C3=O | 0.0908 | -0.123 | -0.567 | 0.0884 (inactive) | 0.447 | 0.691 | 0.376 | 0.564 | 0.356 | 0.174 | 0.223 | -1.33 | 0.841 | 0.0619 | -0.866 | 0.0937 | -0.0769 | -0.132 | 0.0611 | 0.179
Cc1ccccc1C(O)C1C=CC2C(=O)N(c3ccccc3)C(=O)C2N1Nc1ccccc1F (stereo not given) | 1.31 | 0.938 | 1.23 | 0.476 (inactive) | 0.77 | 0.45 | 0.153 | 0.836 | -0.6 | 1.04 | 1.34 | 1.97 | -0.0612 | 2.36 | 0.789 | 0.156 | 0.232 | 1.81 | 1.78 | 1.83
C=CCC(OC(C)=O)[C@@H]1[C@@H](N(Cc2ccc(-c3cccc(C(F)(F)F)c3)o2)C(=O)Cc2ccc(F)cc2)c2cc(OCCCO)ccc2N1C(=O)c1ccc2ccccc2c1 (stereo not given in full) | 0.819 | -0.185 | 0.429 | -0.182 (inactive) | -0.701 | -1.87 | -0.659 | 0.199 | -0.0392 | 1.08 | -1.18 | -0.735 | -0.72 | -0.681 | -0.214 | -0.0548 | -0.221 | -0.624 | 0.0175 | -0.318
C/C=C/CN(C(=O)C#Cc1ccccc1)[C@H](CO[Si](C)(C)C(C)(C)C)c1ccccc1 | -0.435 | -0.65 | -0.169 | -3.21 (inactive) | -1.27 | -0.0745 | -1.37 | -1.44 | -0.72 | 1.19 | 0.0833 | -0.944 | -0.594 | -0.855 | -1.76 | -0.286 | -0.372 | -0.338 | -0.721 | -2.16
COCCOC(=O)N1C(=O)[C@@]2(c3cc(C#CCC(C(=O)OC)C(=O)OC)ccc31)[C@H](C(=O)N1CCCCCCC1)[C@H]1C(=O)O[C@H](c3ccccc3)[C@H](c3ccccc3)N1[C@@H]2c1ccccc1OCCO | 1.61 | 2.62 | 1.59 | -0.815 (inactive) | 0.547 | 1.32 | 0.893 | 1.67 | 0.987 | 1.96 | 1.32 | -2.25 | 1.09 | 2.56 | 1.63 | 0.931 | 2.96 | 3.14 | 3.82 | 2.51
